# Test results from the supplement of paper PMC7366291.
# Structures can show the parent of a compound that is named as a salt. ± gives the standard deviation or the standard deviation of the averaged measurements.
# How the values were obtained:
# Details in all cases: 25 µM; exposure: 24-48 hpf
# [1] = system: Danio rerio Tg(wt1b:EGFP) embryo, pronephros; test: glomerular separation, fold change vs DMSO control; higher = glomeruli further apart (abnormal)
# How it was run: (§1)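 From 24 to 48 hpf, at 28.5°C, dechorionated Tg(wt1b:EGFP) zebrafish embryos sat in HEPES-buffered E3 with 0.003% PTU carrying 25 μM compound and 0.5% DMSO. Their pronephroi were imaged dorsally in 96-well plates filled with agarose, using 470 nm light and 10 z-slices. A Fiji macro measured distances and angles between 16 reference points that were set manually on maximum projections, and any value more than 2 SD from its feature mean was excluded. Features are expressed as fold change relative to the mean of DMSO-treated embryos imaged on the same day.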
# [2] = system: Danio rerio Tg(wt1b:EGFP) embryo, pronephros; test: glomerular width (mean of left and right), fold change vs DMSO control; higher = wider glomerulus
# How it was run: as §1
# [3] = system: Danio rerio Tg(wt1b:EGFP) embryo, pronephros; test: fraction of imaged embryos annotated as normal kidney; higher = less nephrotoxic; extreme values may be limits of the assay
# How it was run: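 Tricaine-anaesthetised Tg(wt1b:EGFP) zebrafish larvae were oriented dorsally in agarose-filled 96-well plates, and their pronephroi were recorded by widefield fluorescence at 470 nm in 10 z-slices. Before this, the dechorionated embryos had been exposed in 12-well plates to 25 μM compound in 0.5% DMSO and 5 mM HEPES-buffered E3 with 0.003% PTU, from 24 to 48 hpf at 28.5°C. Maximum projections were annotated manually for each embryo, and the read-out is the fraction per treatment classed as normal kidney.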
# [4] = system: Danio rerio Tg(wt1b:EGFP) embryo, pronephros; test: pronephric angle neck segment to proximal convoluted tubule (mean of left and right), fold change vs DMSO control; higher = larger pronephric angle
# How it was run: as §1
compound,measurement,setting,value
CC(C)(C)NC(=O)[C@@H]1CN(Cc2cccnc2)CCN1C[C@@H](O)C[C@@H](Cc1ccccc1)C(=O)N[C@H]1c2ccccc2C[C@H]1O [Indinavir sulfate],glomerular separation,[1],1.35 ± 0.6
same,glomerular width,[2],0.851 ± 0.062
same,fraction of imaged embryos annotated as normal kidney,[3],1
same,pronephric angle neck segment,[4],1.101 ± 0.002
Nc1ccc(S(=O)(=O)Nc2cnc3ccccc3n2)cc1 [Sulfaquinoxaline sodium salt],glomerular separation,[1],0.886 ± 0.3
same,glomerular width,[2],0.97 ± 0.033
same,fraction of imaged embryos annotated as normal kidney,[3],1
same,pronephric angle neck segment,[4],1.09 ± 0.012
C[C@H](CCC(=O)O)[C@H]1CC[C@H]2[C@@H]3[C@@H](O)C[C@@H]4C[C@H](O)CC[C@]4(C)[C@H]3CC[C@]12C [Urosiol],glomerular separation,[1],1.3 ± 0.7
same,glomerular width,[2],0.775 ± 0.074
same,fraction of imaged embryos annotated as normal kidney,[3],0.583
same,pronephric angle neck segment,[4],0.965 ± 0.032
CC1(C)O[C@@H]2C[C@H]3[C@@H]4C[C@H](F)C5=CC(=O)CC[C@]5(C)[C@H]4[C@@H](O)C[C@]3(C)[C@]2(C(=O)CO)O1 [Flurandrenolide],glomerular separation,[1],1.09 ± 0.49
same,glomerular width,[2],1.08 ± 0.04
same,fraction of imaged embryos annotated as normal kidney,[3],0.333
same,pronephric angle neck segment,[4],0.979 ± 0.1
"C[C@H]1C[C@@H]2[C@H]([C@@H](O)C[C@@]3(C)[C@H]2CC[C@]3(O)C(=O)CO)[C@@]2(C)C=CC(=O)C=C12 [Methylprednisolone, 6-alpha]",glomerular separation,[1],1.11 ± 0.4
same,glomerular width,[2],1.21 ± 0.11
same,fraction of imaged embryos annotated as normal kidney,[3],0.833
same,pronephric angle neck segment,[4],1.06 ± 0.088
C[C@]12CC[C@@H]3c4ccc(O)cc4CC[C@H]3[C@@H]1C[C@@H](O)[C@@H]2O [Estriol],glomerular separation,[1],0.626 ± 0.2
same,glomerular width,[2],1.03 ± 0.042
same,fraction of imaged embryos annotated as normal kidney,[3],0.917
same,pronephric angle neck segment,[4],1.026 ± 0.0015
COc1ccc2c(c1)C(=O)N(CCc1ccc(S(=O)(=O)NC(=O)NC3CCCCC3)cc1)C(=O)C2(C)C [Gliquidone],glomerular separation,[1],1.07 ± 0.54
same,glomerular width,[2],0.883 ± 0.011
same,fraction of imaged embryos annotated as normal kidney,[3],1
same,pronephric angle neck segment,[4],1.12 ± 0.039
Cc1ncc([N+](=O)[O-])n1CCO [Metronidazole],glomerular separation,[1],1.1 ± 0.31
same,glomerular width,[2],0.928 ± 0.084
same,fraction of imaged embryos annotated as normal kidney,[3],0.917
same,pronephric angle neck segment,[4],0.884 ± 0.061
Cc1cc(C)nc(NS(=O)(=O)c2ccc(N)cc2)n1 [Sulfamethazine sodium salt],glomerular separation,[1],1.11 ± 0.43
same,glomerular width,[2],1.08 ± 0.048
same,fraction of imaged embryos annotated as normal kidney,[3],0.917
same,pronephric angle neck segment,[4],1.01 ± 0.031
CC(C)(O)c1ccccc1CC[C@@H](SCC1(CC(=O)O)CC1)c1cccc(/C=C/c2ccc3ccc(Cl)cc3n2)c1 [Montelukast],glomerular separation,[1],0.861 ± 0.26
same,glomerular width,[2],0.925 ± 0.047
same,fraction of imaged embryos annotated as normal kidney,[3],0.833
same,pronephric angle neck segment,[4],1.04 ± 0.026
O=C(Nc1ccccc1)OCC(CN1CCCCC1)OC(=O)Nc1ccccc1 (configuration not stated) [Diperodon hydrochloride],glomerular separation,[1],1.1 ± 0.41
same,glomerular width,[2],0.984 ± 0.04
same,fraction of imaged embryos annotated as normal kidney,[3],0.818
same,pronephric angle neck segment,[4],1.04 ± 0.024
O=C(O)c1cc(-c2ccc(F)cc2F)ccc1O [Diflunisal],glomerular separation,[1],4.51 ± 2.5
same,glomerular width,[2],0.881 ± 0.022
same,fraction of imaged embryos annotated as normal kidney,[3],0.0833
same,pronephric angle neck segment,[4],1.69 ± 0.17
CC1(C)S[C@@H]2[C@H](NC(=O)[C@H](N)c3ccccc3)C(=O)N2[C@H]1C(=O)O [Ampicillin trihydrate],glomerular separation,[1],0.924 ± 0.41
same,glomerular width,[2],1.03 ± 0.016
same,fraction of imaged embryos annotated as normal kidney,[3],0.917
same,pronephric angle neck segment,[4],1.03 ± 0.025
